What all share (assay): NCI-60 one-dose screen, 48 h (100 = growth as untreated, 0 = no growth, -100 = all killed)
Common to all, as to conditions: 10 µM

Assay [1] concerns DU-145 prostate.
Assay [2] relates to K-562 leukemia.
Assay [3] deals with MALME-3M melanoma.
The test system of assay [4] is MDA-MB-231 breast.
Assay [5] has as its system RXF 393 renal.
Assay [6] concerns SF-268 CNS.
The subject of assay [7] is SF-295 CNS.
The test system of assay [8] is SF-539 CNS.
In assay [9] the test system is UACC-257 melanoma.
For assay [10], the system named is M14 melanoma.

The text below walks through data of PubChem BioAssay (NCI).

This is part of a sample that, as a whole, favours compounds with a hit. Of some 83,000 tested, about 20% had one in any assay.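 Treatment: one concentration, 48 hours, 96-well format. Scoring: percent growth, with anything below 10 considered active.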 Unmarked numbers belong to inactive results. Calls of active or inactive are those of the source.

Take `O=C(N/N=C/c1ccc(Cl)cc1)c1ccc(Cc2n[nH]c(=O)c3cccnc23)cc1`: the growth is 112% in assay [1]; 106% in assay [2]; 93.2% in [3]; 102% in assay [4]; 91.2% in [5]; 98.6% in [6]. Moreover, the growth was 101% in [7], 89.7% in assay [8], 97.1% in assay [9] and 99.6% in assay [10].

`Cc1c[nH]c(=O)n(Cc2nnc(CCC(=O)c3nc4ccccc4[nH]3)o2)c1=O`: the growth was -35.3% (active) in assay [1]; 10.4% in assay [2]; 47.8% in [3]; 26.1% in [4]; -7.83% (active) in [5]; 36.6% in assay [6]. The growth in assay [7] is 21.5%; in assay [8], -15.2% (active); in assay [9], 81.4%; in assay [10], -16.7% (active).

With `COc1cccc(-c2nc3sccn3c2-c2cccc(S(C)(=O)=O)c2)c1`, the growth in assay [1] was 110%; in assay [2], 95.5%; in assay [3] it was 129%; in assay [4], 93.4%; in assay [5], 84.1%; in assay [6] it was 100%. The growth in assay [7] was 94.4%; in assay [8], 94.3%; in assay [9], 115%; in assay [10], 119%.

Turning to `CC[C@H]1OC(=O)[C@H](C)[C@@H](O[C@H]2C[C@@](C)(OC)[C@@H](O)[C@H](C)O2)[C@H](C)[C@@H](O[C@@H]2O[C@H](C)C[C@H](N(C)C)[C@H]2O)[C@](C)(OC)C/C(C)=C2/O[C@@]1(C)C=C2C`, the growth in assay [1] is 76.9%; in assay [2], -19.6% (active); in assay [3], -80% (active); in [4], -44.2% (active); in assay [5], 21.3%; in [6], 64.1%. For the same molecule, the growth was 95.5% in assay [7], 64.7% in assay [8], 17.7% in assay [9] and -75.1% (active) in [10].

As for `CC(C)C[C@H](NC(=O)Cn1cccc(CNC(=O)c2ccccc2)c1=O)B(O)O`, the growth is 43.1% in assay [1]; 11.6% in assay [2]; -35.3% (active) in assay [3]; -2.81% (active) in [4]; -19% (active) in [5]; -19.5% (active) in [6]. Moreover, the growth was 1.43% (active) in assay [7], -16.6% (active) in [8], -9.26% (active) in assay [9] and 12.2% in [10].

For the molecule `C=CCSC(CC)(CC)C(=O)NC`, the growth is 120% in assay [1]; 98.3% in assay [2]; 115% in assay [3]; 114% in assay [4]; 107% in [5]; 112% in [6]. Besides, the growth in assay [7] is 105%; in [8], 103%; in [9], 92.1%; in assay [10] it was 103%.

Take `O=C(CCC(C(=O)c1ccccc1)c1ccccc1)c1ccccc1` (stereo not given): the growth is 86.4% in assay [1]; 18.7% in assay [2]; 43.4% in assay [3]; 77.9% in assay [4]; 78% in assay [5]; 85% in assay [6]. For the same molecule, the growth in [7] was 36.9%; in assay [8], 99.9%; in [9], 90.5%; in assay [10], 52.2%.

In the case of `O=C(/C=C/C=C/c1c(C2CC2)nc2ccccc2c1-c1ccc(F)cc1)c1cccs1`, the growth is 20.4% in assay [1]; 5.43% (active) in [2]; -35.1% (active) in assay [3]; 25.1% in assay [4]; -54.2% (active) in assay [5]; 43.4% in assay [6]. The growth in assay [7] was 18.3%; in assay [8], -32.8% (active); in [9], -35.4% (active); in [10] it was 3.19% (active).
